# Only some compounds are listed: those with a hit (about 6.9% of all), similar ones and a draw of the others.
# MCF10A rereplic: inducers of DNA re-replication in MCF 10A breast cells | MCF 10A DNA re-replication, Hoechst nuclear intensity, 48 h | Potency, µM (top dose mostly 46.1 µM), for inactives: top-dose activity, positive = re-replication, hits mostly activators | 350,000 compounds, 2.9% hits | AID 624296; note: potency is the fitted concentration of half-maximal effect; % of control where 0% means no effect; nearly all actives have a fitted effect of over 50% in size
# Vif-A3F inh: inhibitors of Vif-A3F interaction | HeLa A3F-eYFP + Vif (tagged APOBEC3F with the HIV-1 protein that degrades it), YFP fluorescence increase | Potency, µM (titrated, usually from 46.1 µM), for inactives: at the highest dose activity, negative = active | 390,000 compounds, 0.2% hits; note: potency is the fitted concentration of half-maximal effect; % of control where 0% means no effect; nearly all actives have a fitted effect of over 65% in size
#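 HeLa cells stably expressing Vif plus C-terminally eYFP-tagged A3F were seeded, incubated overnight at 37 deg C, dosed with compound, incubated overnight again at 37 deg C. Yellow fluorescence (Ex 488/Em 500-530) reported blocked Vif-mediated A3F-eYFP degradation.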
# Vif-APOBEC3G blk: Vif-A3G binding inhibition; 410,000 compounds, 0.076% hits; HeLa A3G-eYFP + Vif (tagged APOBEC3G with the HIV-1 protein that degrades it), YFP fluorescence, overnight; Potency, µM (series often up to 46.1 µM), for inactives: at the highest dose activity, negative = active, actives largely listed as inhibitors; Q9HC16; AID 602310; note: potency is the fitted concentration of half-maximal effect; % is set by controls: 0 for no effect and ±100 for the full control effect; nearly all actives have a fitted effect of over 60% in size
# Target sequence (Q9HC16 whole entry, looked up): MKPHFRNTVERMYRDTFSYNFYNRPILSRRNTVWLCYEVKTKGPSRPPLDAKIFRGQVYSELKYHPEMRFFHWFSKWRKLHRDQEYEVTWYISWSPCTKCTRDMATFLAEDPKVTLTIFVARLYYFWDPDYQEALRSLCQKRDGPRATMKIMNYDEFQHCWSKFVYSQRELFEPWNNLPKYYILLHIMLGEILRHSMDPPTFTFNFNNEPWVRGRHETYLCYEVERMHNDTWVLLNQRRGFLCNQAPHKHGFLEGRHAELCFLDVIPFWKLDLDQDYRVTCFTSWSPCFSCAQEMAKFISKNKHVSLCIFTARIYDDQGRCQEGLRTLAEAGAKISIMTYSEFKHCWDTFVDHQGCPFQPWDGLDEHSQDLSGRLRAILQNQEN
#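 Read-out is eYFP fluorescence (Ex 488/Em 500-530) from Vif-expressing HeLa A3G-eYFP cells; more signal means A3G escaped Vif-mediated degradation. Cells plated overnight, compound pinned in, incubated overnight at 37 deg C.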
# IL1B secr inh: blocks inflammasome-driven IL-1 beta release; THP-1 LPS/ATP IL-1B secretion, AlphaLISA, 16 h; active compounds read low; activity change, % at 57.5 µM; 360,000 compounds, 4.7% hits; AID 743279; in the data active = activity change below about -50%; inconclusive = mostly about -30% to -49%; note: % is set by controls: 0 for no effect and ±100 for the full control effect
#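 THP-1 cells pretreated 1 hr with compounds (up to 57.5 uM final), then stimulated with LPS (250 ng/mL final) plus ATP (1.25 mM final); secreted IL-1B measured by AlphaLISA after 16 hr, decreased signal indicating inhibition.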
# Giardia killer: kills Giardia lamblia | Giardia lamblia trophozoite viability | 340,000 compounds, 0.15% hits | activity change, % at 7.66 µM, hits read low; in the data active = activity change below about -80%; inconclusive = between about -30% and that limit;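 note: parasites exposed to compound for two days anaerobically before the ATP read; % is set by controls: 0 for no effect and ±100 for the full control effect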
#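 Giardia trophozoites, 100 cells per well, were exposed to compounds for 48 hrs at 37 deg C under anaerobic conditions; viability was then read as ATP content by bioluminescence after 15-30 min at room temperature.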
# SW480 rerep: inducers of DNA re-replication in SW480 colon cancer cells | SW480 DNA re-replication, Hoechst DNA content imaging, 48 h | Potency, µM (highest dose often 46.1 µM), without a hit: top-dose re-replication activation, most hits filed as activators | 340,000 compounds, 1.8% hits | AID 624297; note: potency is the fitted concentration of half-maximal effect; % of control where 0% means no effect; nearly all actives have a fitted effect of over 55% in size
#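 SW480 cells exposed to compounds for 48 hr at 37 C, 5% CO2, then Hoechst-stained 40 min. Nuclear DNA content imaged by fluorescence scanning (405 nm excitation, 500-530 nm emission); re-replication scored as increased high-intensity nuclei.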
# Active calls of the source: *; ? = inconclusive; nt = not tested or not shown. Unless noted, calls come from the whole dose curve; as a rule, active = well fitted curve in the direction sought with a large enough effect; inconclusive = small, poorly fitted or top-dose-only effect, or another doubt; inactive = no such curve, though single readings can be large; an effect the other way counts as inactive or inconclusive.
SMILES,MCF10A rereplic,Vif-A3F inh,Vif-APOBEC3G blk,IL1B secr inh,Giardia killer,SW480 rerep
Cc1cccc(Cn2c(C)c(CNC3CCCCCC3)c(C(=O)O)c2C)c1,nt,-6%,1%,nt,nt,nt
CCCCc1ccc(NC(=S)Nc2cccnc2)cc1,2%,0%,6%,14,4,-10%
CCOC(=O)c1c(C)c(-c2ccccc2)n(CC(=O)Nc2cc(C)cc(C)c2)c1C,nt,0%,-12%,nt,nt,nt
Clc1ccc(CN2CCC(Cc3ccccc3)CC2)cc1,?,-14%,-5%,-96*,-1,5%
CCCCOc1nnc(-c2ccc(OCC)cc2)c2ccccc12,nt,-2%,-7%,nt,nt,nt
COc1ccc(C(=O)/C=C/c2ccccc2)c(O)c1,?,9%,-25%,-99*,-22,?
CN1CCc2c(sc3nc(SCC(N)=O)n(-c4ccc(Cl)cc4)c(=O)c23)C1,16µM*,?,-7%,10,29,?
CC(=O)c1ccc(NC(=O)c2cc(-c3ccc(C)s3)nc3ccccc23)cc1,nt,3%,0%,nt,nt,nt
CCCCNc1c(-c2cccc(-c3ccc(OC)cc3)c2)nc2cc(C)ccn12,23µM*,-17%,-12%,-71*,-12,?
N#Cc1ccccc1Cn1c(=O)n(-c2ccc(F)c(Cl)c2)c(=O)c2sccc21,nt,-8%,7%,nt,nt,nt
Cc1ccc(S(=O)(=O)Nc2cc3c(cc2N2CCOCC2)n(C)c(=O)n3C)c(C)c1,nt,-12%,-2%,nt,nt,nt
O=c1c2c3c(sc2ncn1/N=C/c1ccc([N+](=O)[O-])o1)CCCC3,4.1µM*,?,-6%,-89*,7,12µM*
O=C(OCC(=O)N1CCN(C(=O)c2ccco2)CC1)c1ccccc1C(=O)c1ccccc1,-2%,-6%,-1%,-1,5,-5%
Cc1ccc(C(=O)N/C(=C\c2ccc(-c3ccccc3[N+](=O)[O-])o2)C(=O)NCCN(C)C)cc1,-2%,-10%,1%,-16,8,2.9µM*
O=C(N/N=C/c1ccc(O)cc1)c1csc2c1CCCC2,3%,-21%,-7%,-62*,-4,-3%
Cc1ccc(-c2nc(N)s[n+]2-c2ccccc2)cc1,11%,-3%,1%,-5,-3,-9%
CN(C)c1ccc(NC(=O)/C=C/c2c(Cl)cccc2Cl)cc1,16µM*,11%,-10%,-7,1,6%
COc1cccc(C2CC(=O)Nc3c2c(=O)nc2c(C)cccn32)c1OC (stereo not given),nt,5%,3%,nt,nt,nt
Cc1cc(N2CCN(C)CC2)ccc1NC(=O)c1cccc(S(=O)(=O)N2CCc3ccccc3C2)c1,?,6%,-17%,-103*,4,?
CN(C)S(=O)(=O)c1cc(NC(=O)CSc2ncc(C(F)(F)F)cc2Cl)ccc1Cl,16%,8%,-9%,-82*,2,1%
Cc1ccc(-c2nnc(Nc3ccc4c(c3)OCO4)c3ccccc23)cc1S(=O)(=O)NC(C)C,?,9%,-7%,-57*,-6,7%
Cc1ccc(NC(=O)CSc2nc3ccccc3c3nc4ccccc4n23)cc1,1.5µM*,-9%,?,44,19,0.65µM*
CC1CC(C)(C)N(C(=O)CSc2ccc(-c3ccc(F)cc3)nn2)c2ccccc21 (stereo not given),25%,2%,2%,-90*,-14,?
CN(C)CCCCOc1ccc(F)cc1,2%,-11%,-7%,-5,20,-24%
CC1(C)CC(=O)C(C=Nc2ccc(N)cc2)=C(O)C1,0.65µM*,-4%,0%,-25,0,?
SMILES,MCF10A rereplic,Vif-A3F inh,Vif-APOBEC3G blk,IL1B secr inh,Giardia killer,SW480 rerep
CC(C)(C)n1ncc2c(=O)n(Cc3cccc(F)c3)cnc21,nt,nt,2%,nt,nt,nt
CCOc1cccc(-c2nn3c(-c4cc(C)[nH]n4)nnc3s2)c1,9%,-1%,-1%,-77*,3,-3%
CCc1ccc(-n2c(C)nc3cc(C(=O)NCCc4ccccc4)ccc32)cc1,nt,3%,5%,nt,nt,nt
O=C(c1ccc(CS(=O)c2ccccc2Cl)o1)N1CCN(c2ccccc2F)CC1 (stereo not given),nt,-11%,?,nt,nt,nt
CC(C)C[C@H](NC(=O)c1nc[nH]c1C(=O)N[C@@H](CCCCN)C(=O)OC(C)(C)C)C(=O)OC(C)(C)C,?,-1%,-4%,-8,-5,?
Cc1ccc2cc3c(NC(=O)c4ccco4)nn(C)c3nc2c1,18µM*,?,-5%,-1,20,?
CC(=O)Oc1cccc(C)c1,-1%,nt,nt,nt,nt,4%
COc1ccc(C2C(C#N)=C(N)N(c3ccccc3)C3=C2C(=O)CCC3)cc1Cn1cc([N+](=O)[O-])cn1 (stereo not given),?,-1%,-1%,-74*,8,?
CCOC(=O)c1sc(NC(=O)C(CC)OC(=O)c2ccco2)nc1C (stereo not given),-6%,10%,-7%,-84*,1,6%
COc1ccc(CCNC(=O)c2cc3c(=O)n4cccc(C)c4nc3n2C)cc1,nt,-10%,-2%,nt,nt,nt
Cc1ccc2c(CC(=O)NCc3ccco3)coc2c1C,12µM*,-9%,?,60,-11,?
O=C(O)/C=C/C(=O)Nc1ccc(SC(F)(F)C(F)(F)C(F)(F)F)cc1,6%,-7%,-27%,-54*,-19,-69%
COc1ccc(CCNC(=O)Cn2c(=O)n(-c3ccc(OC)c(OC)c3)c(=O)c3ccccc32)cc1OC,nt,-9%,2%,nt,nt,nt
Nc1ccc(C(=O)NN2C(=O)[C@H](Cl)C2c2ccc(Cl)cc2)cc1 (stereo not given in full),16µM*,7%,?,-104*,9,9.2µM*
CCn1nc(-c2ccccc2)c(-c2ccccc2)c(C(=O)Nc2nc(C)c(C(C)=O)s2)c1=O,nt,0%,-4%,nt,nt,nt
CCN(CCCNC(=O)c1ccc(Sc2ccc(F)cc2)c(NC(C)=O)c1)c1ccccc1,nt,-4%,-6%,nt,nt,nt
CC1C(=O)N(Cc2ccccc2F)c2ccccc2N1C(=O)c1c(F)cccc1F (stereo not given),21µM*,11%,3%,?,20,7%
Cc1ccc(-c2nnn3c2nc(NC2CCC(C)CC2)c2ccccc23)cc1 (stereo not given),nt,-6%,-1%,nt,nt,nt
